This note sets out measurements from the OligoGym collection.
Further: reference of the scale not given here.

The first test deals with PTGFRN. Kind of test: pooled miR-30 sensor sort-seq; sequence = guide strand. The settings on record: shRNA.
Consider TTAAATATAGGACCTGAGGTTT, for which the sensor-assay potency score (higher = more potent) is -1.13.

For the sequence TTGGAGAAGACATCCTTGCTTT, the sensor-assay potency score (higher = more potent) was -0.201.

As to TTAACCATTAAAAAGCTGCAGT, the sensor-assay potency score (higher = more potent) is -0.442.

TATTTTAGCGTCCAGTCCCCGT: the sensor-assay potency score (higher = more potent) is -1.12.

For TTTAGTGTAACACACTTTGTTT, the sensor-assay potency score (higher = more potent) is -0.905.

With TTTGCTAACATCCCGAACCAGT, the sensor-assay potency score (higher = more potent) was -0.807.

TTTTCTTTGCTAACATCCCGAA had a sensor-assay potency score (higher = more potent) of -0.589.

Another test concerns the target PTGFR. The description is as above. The settings on record: shRNA.
Turning to TAACTAACTGAAATATTGCCAA, the sensor-assay potency score (higher = more potent) is -0.195.

In the case of TTTGACAAATTTCAAAACCTGA, the sensor-assay potency score (higher = more potent) is -0.803.

With TTGACTGGCAAGCTTATAGAGA, the sensor-assay potency score (higher = more potent) is -0.966.

Sequence TTTAATGGAACTAAGCTCCCAA yielded a sensor-assay potency score (higher = more potent) of 0.844.

In turn, TTTGATGTCTTCTGTGTTGTAG came in with a sensor-assay potency score (higher = more potent) of 0.583.

Consider TTGTGTTTGAAAGAAGCGCAGC, for which the sensor-assay potency score (higher = more potent) is -0.804.

In the case of TTGTAGAAACACCAGGTCCTCG, the sensor-assay potency score (higher = more potent) was -0.683.

In the case of TCTGTGTTGTAGAAACACCAGG, the sensor-assay potency score (higher = more potent) is -1.29.

For the sequence TTTGTGACTCCAATACACCGCT, the sensor-assay potency score (higher = more potent) was -0.161.

TGCACAACAATGAAACACCAAG showed a sensor-assay potency score (higher = more potent) of -1.45.

In the case of TTGCACAACAATGAAACACCAA, the sensor-assay potency score (higher = more potent) was determined as 0.0591.

Sequence TTTTATAGTCTCGATGTCCAAG came in with a sensor-assay potency score (higher = more potent) of -0.668.

In another test the target is PTH2R. The description is as above. The settings on record: shRNA.
As to TTTCAGCACAAGGACAATCTGC, the sensor-assay potency score (higher = more potent) is -0.513.

TATATTGTGATTTGTCCACAGA yielded a sensor-assay potency score (higher = more potent) of -0.718.

Sequence TAGAATATCATCTCCCTGCCTC returned a sensor-assay potency score (higher = more potent) of -0.315.

As to TAAATAAACATCACAACAGCAA, the sensor-assay potency score (higher = more potent) is -0.154.

Sequence TAAACTACTCCATTGACACTTG displayed a sensor-assay potency score (higher = more potent) of -0.214.

TAGTGCAATGCAATCGTCTGAA came in with a sensor-assay potency score (higher = more potent) of -0.115.

TAAGCTGTGCATAAAATCCCAT had a sensor-assay potency score (higher = more potent) of -0.0361.

Sequence TTTAGATCCTAATTGCTCCTAT gave a sensor-assay potency score (higher = more potent) of 0.713.

Regarding TTAAGTAACACCTTAACTGAAT, the sensor-assay potency score (higher = more potent) is -1.01.

For the sequence TAGAACTCTAACCGTATTCAGA, the sensor-assay potency score (higher = more potent) was -0.533.

For the sequence TAGCTGCTAAGATCGGTGCTTG, the sensor-assay potency score (higher = more potent) was -0.715.

As to TTTGCCAGAGATAAGCACCATG, the sensor-assay potency score (higher = more potent) was -0.588.

The target in another test is PTPN7. Described as above. The settings on record: shRNA.
The sequence TAGTGGACACATTTCTCCTTGC showed a sensor-assay potency score (higher = more potent) of -0.219.

Take TAGACAGACACGGCTCTGGGGA: the sensor-assay potency score (higher = more potent) was -0.764.

The sequence TCTTCTTCCAGTTGCTTGGGGC displayed a sensor-assay potency score (higher = more potent) of -0.37.

As to TTCTTCTTCCAGTTGCTTGGGG, the sensor-assay potency score (higher = more potent) was found to be 0.0231.

Take TTGGCATTGATGTAATCTCCGT: the sensor-assay potency score (higher = more potent) is -0.978.

Regarding ATTGATGTAATCTCCGTCCTCC, the sensor-assay potency score (higher = more potent) was 0.571.

On to TTGTCCTTACTGCTGCTGCTTC, for which the sensor-assay potency score (higher = more potent) was -0.729.

Sequence TTCTCCTCGGGCTTTCAGCTGT came in with a sensor-assay potency score (higher = more potent) of -0.819.

Take TTCTGGTGTCTGATGGTCTGGC: the sensor-assay potency score (higher = more potent) was -0.217.
